Assay results published in PubChem BioAssay AID1851 (National Center for Advancing Translational Sciences (NCATS), 2009).
Several values for one entry are separate records, joined by “and”; a condition that tells them apart may be missing. Equal entries are not always repeated. About 4,000 (25%) of roughly 16,000 compounds were called active. Another 26% or so got no clear call; they are omitted. The call rests on the fitted dose curve; in most records, active means well fitted curve in the direction sought with a large enough effect; inconclusive means small, poorly fitted or top-dose-only effect, or effect the other way; inactive means no such curve, though single readings can be large or run the other way. Not all results are given here. The source holds several records for some structures; these can differ, active in one and inactive in another. Square brackets hold non-standard residues; d marks the D form. Peptide text beside a SMILES is read from it. * marks the point of attachment. ξ: configuration not given here. Cbz = O=C(OCc1ccccc1)*; PhAc = O=C(Cc1ccccc1)*; OBn = c1ccc(CO*)cc1; ξP = O=C(O)C1CCCN1

Molecular target: Cytochrome P450 2C9 (Homo sapiens) (UniProt P11712)
Assay: Cytochrome panel assay with activity outcomes
Details: recombinant CYP, pro-luciferin dealkylation, luminescence, p450-cyp2c9; series mostly up to 57.1 µM
On the % scale 0 is the no-effect control and ±100 the full control effect.

Sequence of Cytochrome P450 2C9 (Homo sapiens) (P11712 whole entry, looked up): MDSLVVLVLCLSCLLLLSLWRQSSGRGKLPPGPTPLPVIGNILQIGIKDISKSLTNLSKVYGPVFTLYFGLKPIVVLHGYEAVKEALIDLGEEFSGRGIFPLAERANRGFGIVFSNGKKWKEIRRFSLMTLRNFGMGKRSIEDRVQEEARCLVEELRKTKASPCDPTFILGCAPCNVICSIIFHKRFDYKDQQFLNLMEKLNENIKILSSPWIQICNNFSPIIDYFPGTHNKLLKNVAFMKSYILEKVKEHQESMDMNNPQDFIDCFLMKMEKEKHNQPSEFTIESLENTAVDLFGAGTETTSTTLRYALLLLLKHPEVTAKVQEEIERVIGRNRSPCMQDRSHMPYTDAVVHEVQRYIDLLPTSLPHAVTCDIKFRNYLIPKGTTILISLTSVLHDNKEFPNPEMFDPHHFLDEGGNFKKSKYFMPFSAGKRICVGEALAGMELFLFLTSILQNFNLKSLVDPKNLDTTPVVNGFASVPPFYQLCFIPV

| Structure (SMILES) | activity, negative = inhibition | AC50 |
| --- | --- | --- |
| S=C(Nc1ccccc1)Nc1ccccc1C#Cc1ccccc1 |  | 3.98 µM (active) |
| CC1(C)CC(O)CC(C)(C)N1CC(O)COCCOc1ccc(Br)cc1 (stereo unspecified) |  | inactive |
| S=C(Nc1cccc(Cl)c1)NC1CCCCC1 |  | inactive |
| C[C@@H](CCc1ccc(O)cc1)NCCc1ccc(O)c(O)c1 |  | inactive |
| CCN(CC)CCN1C(=O)c2cccc3cc(N)cc(c23)C1=O | 13.4% [at 11.4 µM] (inactive) |  |
| Cc1cccc(OCCSCc2nc3ccccc3[nH]2)c1 |  | 5.01 µM (active) |
| O=C1C=C(NCC2CCCO2)C2(CCCCC2)O1 (stereo unspecified) |  | inactive |
| S[C@@H]1CCCN(Cc2ccccc2)C1 | -2.17% [at 11.4 µM] (inactive) |  |
| c1ccc(CCNCc2ccco2)nc1 | 0.412% [at 11.4 µM] (inactive) |  |
| CN1CCN(CCCN2c3ccccc3Sc3ccc(S(=O)(=O)N(C)C)cc32)CC1 |  | inactive |
| Cc1n[nH]c(C)c1S(=O)(=O)N1CCC(C(=O)O)CC1 |  | inactive |
| CN(CCCNC(=O)c1ccc(/C=N/O)nc1)CCCN(C)Cc1ccccc1 |  | inactive |
| CC1=NN(c2ccccc2)C(=O)/C1=C\N1CC(C)OC(C)C1 (stereo unspecified) |  | inactive |
| O=C1[C@H]2[C@H]3[C@H](O)[C@H](O)C/C(=N/OC[C@@H](O)COCc4ccco4)[C@H]3CC[C@@H]2C(=O)N1C1CCCCC1 | 23.1% [at 11.4 µM] (inactive) |  |
| Cc1ccc2nc(CC(=O)c3ccc4ccccc4c3)c(=O)[nH]c2c1 | -7.8% [at 11.4 µM] (inactive) |  |
| CC[N+](CC)(CC)CCOc1cccc(OCC[N+](CC)(CC)CC)c1OCC[N+](CC)(CC)CC |  | inactive |
| C[C@@H]1CC[C@H]2C(=O)N3[C@@H](CC[C@@H](C)[C@@H]3c3ccc(Br)cc3)C(=O)N2[C@@H]1c1ccc(Br)cc1 |  | 3.98 µM (active) |
| N[C@@H](Cn1cc(F)c(=O)[nH]c1=O)C(=O)O |  | inactive |
| CCC1(C)Cc2c(sc3nnn(CC(=O)Nc4cccc5ccccc45)c(=O)c23)CO1 (stereo unspecified) |  | 7.94 µM (active) |
| CCCCCN1CC(O)=C(c2nc(-c3ccc(Cl)cc3)cs2)C1=N |  | 0.631 µM (active) |
| CN(C)C(=O)Oc1cccc([N+](C)(C)C)c1 |  | inactive |
| Cc1cc(NC(=O)CSc2nnc(-c3ccccc3)n2Cc2ccco2)no1 |  | 10 µM (active) |
| O=c1c(O)c(-c2ccc(O)c(O)c2)oc2cc(O)cc(O)c12 |  | inactive |
| N=C(N)CCNC(=O)[C@@H]1CCC(N)=N1 | -0.797% [at 11.4 µM] (inactive) |  |

| Structure (SMILES) | activity, negative = inhibition | AC50 |
| --- | --- | --- |
| CN(C)c1ccc(-c2nc(NC3CCNCC3)c3ccccc3n2)cc1 | 12.7% [at 2.29 µM] (inactive) |  |
| COc1cccc(N2C(=O)C(CC(=O)Nc3ccccc3)N(C3CCCCC3)C2=O)c1 (stereo unspecified) |  | 8.91 µM (active) |
| Cc1cccc(NC(=O)CCS(=O)(=O)c2cccc3nsnc23)c1C |  | 15.8 µM (active) |
| CCSc1nc2ccccc2n1C(=O)/C=C\c1ccc(OC)c(OC)c1 |  | 1.58 µM (active) |
| O=C(O)c1cc(-c2ccc3cc4c(cc3c2)OCO4)nc2ccccc12 | -17.1% [at 11.4 µM] (inactive) |  |
| O=C(Cn1ccnc1[N+](=O)[O-])NCCO |  | inactive |
| CC(C)(C)N1C(=O)[C@@H]2[C@H]3C(=CC[C@H]2C1=O)C(=O)[C@H]1O[C@H]1[C@H]3O | 4.81% [at 11.4 µM] (inactive) |  |
| Cc1ccnc(NS(=O)(=O)c2ccc(N=[N+]=[N-])cc2)n1 | -7.68% [at 11.4 µM] (inactive) |  |
| COCC(=O)N1CCC2(CC1)CCN(C(c1ccccc1)c1ccccc1)CC2 |  | inactive |
| O=C(O)CCCc1ccc2ccccc2c1 | -4.57% [at 11.4 µM] (inactive) |  |
| COc1ccccc1CN1CCC2(CC1)CCN(C(=O)c1ccco1)CC2 |  | inactive |
| O=C(c1ccco1)N1CCC2(CCCN(c3ccccc3)C2)CC1 |  | inactive |
| O=C(N/N=C/c1cccnc1)c1ccc([N+](=O)[O-])cc1 |  | inactive |
| CCn1c2ccccc2c2cc(N=C3SC(CC(=O)Nc4ccccc4)C(=O)N3C)ccc21 (stereo unspecified) |  | 0.126 µM (active) |
| O=C(O)[C@@H](O)c1ccc(F)cc1 | -3.58% [at 11.4 µM] (inactive) |  |
| Cc1noc(NS(=O)(=O)c2ccc(N/C=C\C(=O)c3ccc4c(c3)OCO4)cc2)c1C |  | 14.1 µM (active) |
| Cc1ccc(NC(=O)CN(C)C(=O)CSc2n[nH]c(N)n2)cc1 |  | inactive |
| CN(C)CCSCCO | 13.5% [at 11.4 µM] (inactive) |  |
| CN(C)c1nccc(N(Cc2ccccc2)Cc2ccccc2)c1C#N |  | 2.24 µM (active) |
| CC1=C(C(=O)Nc2cccnc2)C(c2cccnc2)n2nc(-c3cccs3)nc2N1 (stereo unspecified) |  | 8.91 µM (active) |
| Cc1noc(C)c1C(=O)N1CCC2(CCN(Cc3ccncc3)CC2)CC1 |  | inactive |
| O=C(CNC(=O)OCc1ccccc1)NCC(=O)N1CCCC1C(=O)OCc1ccccc1 (stereo not drawn) (Cbz-Gly-Gly-[ξP]-OBn) |  | inactive |
| CN(Cc1ccco1)c1nc(-c2ccccc2C(F)(F)F)nc2ccccc12 | -1.38% [at 2.29 µM] (inactive) |  |
| COc1ncc2nc(C)c(=O)n(C3CC3)c2n1 |  | inactive |

| Structure (SMILES) | activity, negative = inhibition | AC50 |
| --- | --- | --- |
| COC(=O)c1c(-c2ccccc2)csc1NC(=O)CSc1ncnc2sc(C)c(C)c12 |  | 1.26 µM (active) |
| Cc1c(Cl)c([N+](=O)[O-])nn1Cc1ccc(C(=O)N/N=C\c2cc(Cl)ccc2O)o1 |  | 3.98 µM (active) |
| COCCNC(=O)CCCCCn1c(=S)[nH]c2ccccc2c1=O |  | inactive |
| COc1ccc(OCCn2c(C)c(/C=N/n3cnnc3)c3ccccc32)cc1 |  | 0.316 µM (active) |
| CC(N)=NCc1cccc(CN)c1 |  | inactive |
| CC(C)=CC(=O)Nc1nnc(C(C)C)s1 |  | 10 µM (active) |
| COc1cccc(-c2cncnc2NCc2cccs2)c1 |  | 0.398 µM (active) |
| Cc1cccc(C)c1NC(=O)C(c1ccccc1)N1CCC1=O (stereo unspecified) |  | inactive |
| O=C(COc1ccc2ccccc2c1)Nc1ccc(Cc2ccncc2)cc1 |  | 0.316 µM (active) |
| COC(=O)C1CSC(C(=O)OC)N1C(=O)Nc1ccccc1 (stereo unspecified) |  | inactive |
| O=C(CNC(=O)Cc1ccccc1)NCC(=O)OCc1ccccc1 (PhAc-Gly-Gly-OBn) |  | inactive |
| COCCNC(=O)COc1ccc(OCCNC[C@@H](O)COc2ccccc2)cc1 |  | inactive |
| CC(=O)c1ccc(NC(=O)C(Cc2ccccc2)NC(=O)c2ccco2)cc1 (stereo unspecified) |  | 14.1 µM (active) |
| N[C@@H](Cc1ccc(O)c(O)c1)C(=O)O |  | inactive |
| Cc1ccc(CS(=O)(=O)CCC(=O)NCCCN2CCCC2=O)cc1 |  | inactive |
| O=C(c1ccccc1)c1ccc(OCCn2cnc3ccccc3c2=O)cc1 |  | 2.82 µM (active) |
| COc1ccc(-n2c(=O)c(C)nc3cnc(Oc4ccccc4)nc32)cc1 |  | inactive |
| COc1ccccc1N1CCN(CCCNc2cc(=O)n(C)c(=O)n2C)CC1 |  | inactive and 12.6 µM (active) |
| c1ccc(CCCNc2nnnc3ccccc23)cc1 | -19.1% [at 11.4 µM] (inactive) |  |
| CCc1ccc(NC(=O)Cn2nc(C(F)(F)F)c3c2CCC3)cc1 |  | inactive |
| O=C(NCCc1ccc(Cl)cc1)Nc1cccc(Cl)c1 |  | 3.98 µM (active) |
| OCCCSCCO | 11.5% [at 11.4 µM] (inactive) |  |
| COc1ccc(S(=O)(=O)N2CCC(NC(=O)Nc3ccc(C)cc3)CC2)cc1 |  | inactive |
| CC(C)NC[C@H](O)c1ccc(NS(C)(=O)=O)cc1 |  | inactive |

| Structure (SMILES) | activity, negative = inhibition | AC50 |
| --- | --- | --- |
| COc1cc(C(=O)Nc2nc3ccc4nc(C)sc4c3s2)cc(OC)c1OC |  | inactive |
| C/C(CCN1CCCCc2nc(C)c(C)cc21)=N\O[C@@H](C)c1cn([C@H](CO)Cc2ccccc2)nn1 | 6.66% [at 11.4 µM] (inactive) and -0.809% [at 11.4 µM] (inactive) |  |
| CCn1nccc1C(=O)Nc1nc2ccccc2n1CCN1CCCCC1 |  | inactive |
| Cc1cc(C2CCCCC2)n(O)c(=O)c1 |  | inactive |
| CC(C)CC(=O)N1CCN(Cc2cccc(F)c2)CC1 |  | 0.0251 µM (active) |
| COc1nc(Oc2ccc(/C=N/O)cc2)nc(N(C)C)n1 |  | inactive |
| CN(CC(=O)N1CCN(c2ccccc2)CC1)S(=O)(=O)c1cnc[nH]1 |  | 0.0708 µM (active) |
| CCO[P@]1(=O)OC[C@@H]2O[C@H](n3cnc4c(N)ncnc43)[C@H](O)[C@@H]2O1 | -1.07% [at 11.4 µM] (inactive) |  |
| N#Cc1cccc(NC(=O)N2CC[C@@]3(CCCNC3)C2)c1 |  | inactive |
| CC(=O)N1CCC2(CC1)CN(c1ccccn1)C2 |  | inactive |
| Nc1nc(-c2cccs2)cs1 |  | inactive |
| CC(C)[C@H](CO)Nc1nc(Nc2ccc(C(=O)O)c(Cl)c2)c2ncn(C(C)C)c2n1 |  | inactive |
| OCCN1CCOCCOCCN(CCO)CCN(CCO)CC1 |  | inactive |
| Cc1ccc(S(=O)(=O)N[C@H](C(=O)Oc2ccc3c(C(F)(F)F)cc(=O)oc3c2)c2ccccc2)cc1 |  | 10 µM (active) |
| COCC(=O)N1CCC2(CCCN(Cc3ccccc3)C2)CC1 |  | inactive |
| CC(C)CO/N=C1/C[C@@H](O)[C@@H](O)[C@@H]2[C@@H]3C(=O)N(C[C@@H]4CCCO4)C(=O)[C@H]3CC[C@H]12 | 9.45% [at 11.4 µM] (inactive) |  |
| Cc1noc(C)c1C(=O)N1CCC2(CCCN(Cc3nccs3)C2)CC1 |  | inactive |
| O=S(=O)(c1ccc(Cl)cc1)c1cnc(-c2cccnc2)nc1-c1ccccc1 |  | inactive |
| COc1ccc(CNC(=O)c2csc(Cc3ccc(Cl)cc3)n2)cc1 |  | 3.98 µM (active) |
| O=C(c1csnn1)N1CCC2(CCCN(c3ccc(-c4ccccc4)cc3)C2)CC1 |  | inactive |
| C[C@@](N)(Cc1ccc(O)c(O)c1)C(=O)O |  | inactive |
| O=C(/C=C\C=C/c1ccc2c(c1)OCO2)N1CCCCC1 | -34.7% [at 25.6 µM] (inactive) |  |
| CN1CCN2c3ncccc3Cc3ccccc3C2C1 (stereo unspecified) |  | 0.0501 µM (active) |
| COc1cccc(Cn2nnc3c(=O)[nH]c(C4CCCN(C(=O)c5ccccc5Cl)C4)nc32)c1 (stereo unspecified) |  | 5.01 µM (active) |
